Results filed as inconclusive are left out. Entries that show only a call come without a potency. The source made the active and inactive calls. Calls come from the whole dose curve; as a rule, active = well fitted cell-killing curve with a large enough effect; inconclusive = small, poorly fitted or top-dose-only effect; inactive = flat fitted curve, though single readings scatter.
Assay: Quantitative highthroughput screen to assess conditional lethalithy of P12 Ichikawa cells grown in RPMI1640 with untreated serum (RPMI+s) (AID 1963881); note: nearly all actives have a fitted effect of over 35% in size
Conditions: ATP luminescence, 48 h; Potency: viability; series mostly up to 45.8 µM
Description: Assay Provider: Jason Cantor Ph.D.
Department of Biochemistry
University of Wisconsin-Madison, Madison, WI, USA
Chemical screening studies have identified drug sensitivities across hundreds of cancer cell lines but most putative therapeutics fail to translate. Discovery and development of drug candidates in models that more accurately reflect nutrient levels in human blood is a major challenge. Here we performed high-throughput screens in conventional versus Human Plasma-Like Medium (HPLM) to identify compounds that were "missed" when screening using the artificial culture condition. Sets of conditional anticancer compounds spanned phases of clinical development and included non-oncology drugs were assessed. […] We also traced conditional phenotypes for several chemotherapeutics to availability of HPLM-specific metabolites and confirmed others for compounds whose reported targets are encoded by nonessential genes. Our findings establish generalizable strategies for exploiting conditional lethality in HPLM to reveal therapeutic candidates and mechanisms of action in cancer cells.
Described herein are the results of each viability screens against three cell lines: NOMO1 (an acute myeloid leukemia cell line); P12-Ichikawa (a T-cell acute lymphoblastic leukemia); and SEM (a B-cell ALL). Each assay was screened using 3 different cell culture media: homemade human plasma-Like medium with 10% dialyzed fetal bovine serum (HPLM+ds); RPMI1640 with 10% untreated FBS and 5mM glucose (RPMI+s); and RPMI1640 with 10% dialyzed fetal bovine serum and 5 mM glucose (RPMI+ds).
PROTOCOL TABLE (as described by Inglese J, Shamu CE and Guy RK. 2007)
SEQUENCE No. (e.g., 1, 2, 3, etc.); […] (e.g., Cells, Incubation, Reagent, etc.); VALUE and DESCRIPTION.
1; Cells; 5 uL; white, solid bottom 1536-well Greiner assay plate.
2; Compounds; 23 nL; Kalypsis pin tool (Wako USA) equipped with a 1536-well pin head to transfer to the assay plates.
3; Incubation; 48 hours; 37C incubation.
4; Reagent; 3 uL; CellTiter Glo (Promega).
5; Incubation; 5 min, room temperature
6; Detection; Luminescence, Viewlux PerkinElmer.
NOTES (numbers refer to Sequence numbers above)
1. Briefly, 5 ul of cell reagent was dispensed using a Multidrop Combi Dispenser. The NOMO1 and SEM cells were plated at 500 cells/well and the P12-Ichikawa line at 1000 cells/well.
2. After seeding the cells, 23 nL of MIPE 4.1 library compounds (in DMSO) were added to each plate using a Kalypsys 1536 Pintool dispenser. Bortezomib at final concentration of […] and DMSO were added to each plate as positive and negative controls respectively. For each screen, MIPE 4.1 compounds were added over an eleven-point concentration range […] in 3-fold dilutions.
3. Each plate was covered with a stainless steel gasketed lid to prevent evaporation and incubated for 48 hour at 37C, 95% relative humidity, and 5% CO2.
4-5. Three microliter CellTilter-GloTM luminescent substrate mix (Promega) reagent was added to the assay plate and incubated at room temperature for 5 min.
6. The luminescence signal was measured using a ViewLux (PerkinElmer) multiplate reader with a 2 second exposure time per plate. Data for each compound were normalized as percent viability such that measurements for DMSO and the empty well controls in each plate were defined as 100% and 0%, respectively.
Potency is the fitted concentration of half-maximal effect.

| Structure (SMILES) | Potency |
| --- | --- |
| COc1cc2nccc(Oc3ccc(NC(=O)C4(C(=O)Nc5ccc(F)cc5)CC4)cc3)c2cc1OC | 20.9 µM (active) |
| COc1cc2ncn(-c3cc(OCc4ccccc4C(F)(F)F)c(C(N)=O)s3)c2cc1OC | 2.09 µM (active) |
| CCn1c(-c2nonc2N)nc2cncc(CNC3CCNCC3)c21 | 23.5 µM (active) |
| CCNC(=O)Nc1ccc2ncc(Nc3ccc(C)cc3)nc2n1 | inactive |
| CCCn1c(=O)c2[nH]c(C34CC5CC3C[C@@H](C5)C4)nc2n(CCC)c1=O | inactive |
| CN(C)CCN1C(=O)c2cccc3cc(N)cc(c23)C1=O | 16.6 µM (active) |
| Cc1cc(C(=O)NOCCO)c(Nc2ccc(I)cc2F)n(C)c1=O | inactive |
| COc1cc(C)c(C=CC(C)=CC=CC(C)=CC(=O)O)c(C)c1C | inactive |
| CN(c1nccc(=O)[nH]1)C1CCN(c2nc3ccccc3n2Cc2ccc(F)cc2)CC1 | inactive |
| CO[C@@H]1[C@@H](O)[C@H](O)[C@@H](n2c3c(Cl)cccc3c3c4c(c5c6cccc(Cl)c6[nH]c5c32)C(=O)NC4=O)O[C@@H]1CO | 0.235 µM (active) |
| CC(C)(C)C(=O)OCOP(=O)(COCCn1cnc2c(N)ncnc21)OCOC(=O)C(C)(C)C | 0.332 µM (active) |
| Nc1ncnc2c1ncn2[C@@H]1O[C@H](CO)C[C@@H]1O | inactive |
| CCOC(=O)N1CCN([N+]([O-])=NOc2ccc([N+](=O)[O-])cc2[N+](=O)[O-])CC1 | 23.5 µM (active) |
| CN(C(Cc1ccc(OS(=O)(=O)c2cccc3cnccc23)cc1)C(=O)N1CCN(c2ccccc2)CC1)S(=O)(=O)c1cccc2cnccc12 (stereo not given) | 14.8 µM (active) |
| CCOC(=O)C1=C(C)NC(=S)NC1c1cccc(O)c1 (stereo not given) | 0.148 µM (active) |
| FC(F)(F)c1ccc(CNc2ccc(Cc3c[nH]c4ncc(Cl)cc34)cn2)cn1 | 3.71 µM (active) |
| CNS(=O)(=O)CCc1ccc2[nH]cc(C3CCN(C)CC3)c2c1 | inactive |
| C=Cc1c(C)c2cc3nc(cc4[nH]c(cc5nc(cc1[nH]2)C(C)=C5CCC(=O)O)c(CCC(=O)OC)c4C)[C@@]1(C)C3=CC=C(C(=O)OC)[C@H]1C(=O)OC | 14.8 µM (active) |
| Cc1cccc(N(C)C(=S)Oc2ccc3ccccc3c2)c1 | inactive |
| CN(NC(=O)CC(=O)NN(C)C(=S)c1ccccc1)C(=S)c1ccccc1 | 0.0741 µM (active) |

| Structure (SMILES) | Potency |
| --- | --- |
| CCc1nc(N)nc(N)c1-c1ccc(Cl)cc1 | 10.5 µM (active) |
| Cc1c(O)cccc1C(=O)N[C@@H](CSc1ccccc1)[C@H](O)CN1C[C@H]2CCCC[C@@H]2C[C@@H]1C(=O)NC(C)(C)C | inactive |
| COC(=O)Nc1cc(Nc2cc(NC3CC3)c3ncc(C#N)n3n2)c(Cl)c(N2CCN(C)CC2)c1 | 14.8 µM (active) |
| COc1cc([C@H]2Oc3cc([C@H]4Oc5cc(O)cc(O)c5C(=O)[C@H]4O)ccc3O[C@H]2CO)ccc1O | inactive |
| C[C@H](NC(=O)Cc1cc(F)cc(F)c1)C(=O)N[C@@H]1C(=O)N(C)c2ccccc2-c2ccccc21 | 7.43 µM (active) |
| CCC(=C(c1ccccc1)c1ccc(OCCN(C)C)cc1)c1ccccc1 | inactive |
| OC[C@H]1O[C@@H](OCCc2ccc(O)cc2)[C@H](O)[C@@H](O)[C@H]1O | inactive |
| CCNC(=O)[C@H]1O[C@@H](n2cnc3c(N)nc(NCCc4ccc(CCC(=O)O)cc4)nc32)[C@H](O)[C@H]1O | inactive |
| Cc1c(CCOc2ccc(C(=O)O)cc2)c2cc(Cl)ccc2n1C(c1ccccc1)c1ccccc1 | inactive |
| Cc1cn([C@@H]2C[C@@H](O)[C@H](CO)O2)c(=O)[nH]c1=O | 26.4 µM (active) |
| CN1C(C(=O)Nc2ccccn2)=C(O)c2ccccc2S1(=O)=O | 14.8 µM (active) |
| O=C(NCCO[N+](=O)[O-])c1cccnc1 | inactive |
| CCCCN(CCCC)CCC(O)c1cc2c(Cl)cc(Cl)cc2c2cc(C(F)(F)F)ccc12 (stereo not given) | 13.2 µM (active) |
| C[C@@H]1[C@H](C)CC[C@]2(C(=O)O)CC[C@]3(C)C(=CC[C@@H]4[C@@]5(C)C[C@@H](O)[C@H](O)[C@@](C)(CO)[C@H]5CC[C@]43C)[C@@H]12 | inactive |
| NC(=O)c1ncn([C@@H]2O[C@H](CO)[C@@H](O)[C@@H]2O)c1N | inactive |
| COc1cc(C(C)C)c(Oc2cnc(NC(CO)CO)nc2N)cc1I | inactive |
| CC(=O)CC(c1ccccc1)c1c(O)c2ccccc2oc1=O (stereo not given) | inactive |
| Cc1ccc(C(C)(O)c2nc3ccccc3s2)c(C)c1 (stereo not given) | 14.8 µM (active) |
| N#CC(=C(O)c1ccc(Cl)cc1Cl)c1nc2cc(Cl)ccc2c(=O)[nH]1 | inactive |
| Cc1ccc(S(=O)(=O)NC(=O)NN2CC3CCCC3C2)cc1 (stereo not given) | 4.18 µM (active) |

Reference: PubChem BioAssay (NCATS)
